We go through 13 compounds from PubChem BioAssay (NCI).

Some test systems named below: NCI-H23 lung; NCI-H226 lung; NCI-H322M lung; HOP-62 NSCLC; NCI-H460 lung; HOP-92 NSCLC; NCI-H522 lung; A549/ATCC NSCLC; 786-0 renal; COLO 205 colon.
Experiment in all cases: NCI-60 one-dose screen, 48 h (100 = growth as untreated, 0 = no growth, -100 = all killed)
Holding throughout (settings): 10 µM unless noted

This is part of a sample that, as a whole, favours compounds with a hit. Of some 83,000 tested, about 20% had one in any assay.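 Cells were grown in 96-well plates and exposed to the test compound at a single concentration for 48 hours; results are reported as percent growth, with values below 10 considered active.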 Values without a mark were called inactive. Calls of active or inactive are those of the source.

For `Cn1c(=O)c2c(nc(NC3=NS(=O)(=O)c4ccccc43)n2CC(=O)N2CCc3ccccc32)n(C)c1=O`, the growth is 87.2% with NCI-H23 lung; 98.8% in the test on NCI-H226 lung; 100% in the test with NCI-H322M lung; 94.4% with HOP-62 NSCLC; 100% in the test with NCI-H460 lung; 109% with HOP-92 NSCLC. For the same compound, the growth was 97.5% with NCI-H522 lung, 99.3% in the test on A549/ATCC NSCLC, 97.3% in the test with 786-0 renal and 101% with COLO 205 colon.

With `O=C(Cn1c(=O)sc2nc3ccccc3nc21)Nc1ncc(Cc2cccc(Cl)c2Cl)s1`, the growth in the test on NCI-H23 lung is 97.1%; in the test with NCI-H226 lung, 86.5%; in the test with NCI-H322M lung it was 97.1%; in the test with HOP-62 NSCLC, 97.2%; in the test on NCI-H460 lung it was 104%; in the test with HOP-92 NSCLC, 100%. Moreover, the growth was 82.5% with NCI-H522 lung, 99.6% in the test on A549/ATCC NSCLC, 99.8% in the test on 786-0 renal and 95.6% in the test with COLO 205 colon.

As to `Cc1nc2sc(C(=O)Nc3ccccc3)c(N)c2cc1C(=O)c1ccccc1`, the growth in the test on NCI-H23 lung is 64.4%; with NCI-H226 lung, 31.3%; in the test on NCI-H322M lung it was 39.4%; in the test on HOP-62 NSCLC, 34.5%; in the test with NCI-H460 lung, 6.08% (active); in the test on HOP-92 NSCLC, 59.8%. Also, the growth in the test with NCI-H522 lung was 50.2%; with A549/ATCC NSCLC, 23.7%; in the test with 786-0 renal it was 44.4%; with COLO 205 colon, -25% (active).

Turning to `CN(C)C1CCN(Cc2ccc(NC(=O)c3cncc(C#Cc4cnc(N)c5ncccc45)c3)cc2C(F)(F)F)CC1`, the growth in the test with NCI-H23 lung is 84.7%; in the test on NCI-H226 lung it was 90%; in the test on NCI-H322M lung it was 112%; in the test on HOP-62 NSCLC it was 75.5%; with NCI-H460 lung it was 0.477% (active); in the test on HOP-92 NSCLC, 66.4%. Besides, the growth is 84.9% with NCI-H522 lung, 72.2% in the test with A549/ATCC NSCLC, -78.9% (active) with 786-0 renal and 69.6% in the test on COLO 205 colon.

`C#Cc1ccc(NC(=O)c2ccc(/C=C/C(=O)c3nccn3C)cc2)cc1`: the growth in the test on NCI-H23 lung was -56% (active); in the test with NCI-H226 lung it was -35.3% (active); in the test with NCI-H322M lung, -95.4% (active); with HOP-62 NSCLC, -47% (active); with NCI-H460 lung, -56.4% (active); with HOP-92 NSCLC, -25.4% (active). Further, the growth is -26.7% (active) in the test with NCI-H522 lung, -0.388% (active) in the test with A549/ATCC NSCLC, -79.1% (active) in the test on 786-0 renal and -53.7% (active) with COLO 205 colon.

In the case of `COC(=O)c1c2c(c(C)[n+]([O-])c1C)C(=O)C(NCc1ccc(Cl)cc1)=CC2=O`, the growth with NCI-H23 lung is 59%; in the test on NCI-H226 lung, 92.6%; in the test on NCI-H322M lung, 64.3%; in the test with HOP-62 NSCLC, 78.2%; in the test with NCI-H460 lung it was 51.8%; in the test on HOP-92 NSCLC, 107%. The growth was 42% in the test on NCI-H522 lung, 66.9% in the test on A549/ATCC NSCLC, 74% in the test on 786-0 renal and 9.79% (active) in the test on COLO 205 colon.

Take `Cc1nc(-c2ccccc2)cc2c(O)c(C(=O)NN)[nH]c(=O)c12`: the growth is 103% in the test on NCI-H23 lung; 104% with NCI-H226 lung; 92.7% in the test with NCI-H322M lung; 107% with HOP-62 NSCLC; 106% in the test on NCI-H460 lung; 85.6% in the test on HOP-92 NSCLC. In addition, the growth with NCI-H522 lung is 94.3%; in the test with A549/ATCC NSCLC it was 102%; in the test with 786-0 renal, 108%; with COLO 205 colon it was 117%.

For `C#CCn1cnc2c(Nc3cccc(NC(=O)C=C)c3)ncnc21`, the growth was 89.7% in the test with NCI-H23 lung; 66.3% with NCI-H226 lung; 103% with NCI-H322M lung; 75.2% in the test on HOP-62 NSCLC; 80.3% with NCI-H460 lung; 68.5% in the test on HOP-92 NSCLC. Also, the growth in the test on NCI-H522 lung was 79.4%; in the test on A549/ATCC NSCLC it was 63.9%; with 786-0 renal, 61.7%; in the test on COLO 205 colon, 84.4%.

For `N#CCSc1nnc2n(Cc3ccccc3)c(=O)c3c4c(sc3n12)CCCC4`, the growth with NCI-H23 lung was 105%; in the test on NCI-H226 lung, 102%; in the test on NCI-H322M lung, 102%; in the test on HOP-62 NSCLC, 91.9%; with NCI-H460 lung, 108%; in the test on HOP-92 NSCLC it was 71.3%. Besides, the growth in the test on NCI-H522 lung was 104%; in the test with A549/ATCC NSCLC, 80.4%; in the test on 786-0 renal it was 76.3%; in the test on COLO 205 colon it was 106%.

With `Cn1c(O)c(C=NCCN=Cc2c(O)n(C)c(=O)n(C)c2=O)c(=O)n(C)c1=O`, the growth in the test on NCI-H23 lung is 97%; in the test on NCI-H226 lung, 92.3%; with NCI-H322M lung, 89.3%; in the test with HOP-62 NSCLC, 90.7%; with NCI-H460 lung, 107%; with HOP-92 NSCLC it was 86.2%. Also, the growth is 105% in the test with NCI-H522 lung, 100% in the test with A549/ATCC NSCLC, 113% in the test with 786-0 renal and 101% with COLO 205 colon.

Consider `Cn1ccc2c3c(ccc21)CC3=O`, for which the growth in the test with NCI-H23 lung is 97%; with NCI-H226 lung, 100%; in the test on NCI-H322M lung, 116%; with HOP-62 NSCLC, 111%; in the test with NCI-H460 lung, 108%; in the test on HOP-92 NSCLC, 114%. Also, the growth in the test with NCI-H522 lung was 98.4%; in the test on A549/ATCC NSCLC it was 105%; with 786-0 renal it was 107%; with COLO 205 colon, 119%.

In the case of `CC(O)c1cnc(/C=C2\SC(=S)N(Cc3ccccc3)C2=O)s1` (stereo not given), the growth with NCI-H23 lung is 99.7%; with NCI-H226 lung, 90.3%; in the test on NCI-H322M lung, 87.8%; in the test on HOP-62 NSCLC, 39%; in the test on NCI-H460 lung it was 96.8%; in the test on HOP-92 NSCLC it was 43.7%. Moreover, the growth in the test on NCI-H522 lung is 0.337% (active); in the test with A549/ATCC NSCLC it was 66.7%; with 786-0 renal, 59.2%; in the test on COLO 205 colon, 35.7%.

For `CCCC(O)Cn1ncc(C(=O)OCC)c1NC(=O)NCc1ccccc1F` (stereo not given), the growth with NCI-H23 lung was 81.1%; in the test with NCI-H226 lung, 96.8%; with NCI-H322M lung, 95.6%; in the test on HOP-62 NSCLC it was 105%; in the test on NCI-H460 lung, 97.8%; in the test on HOP-92 NSCLC, 92.1%. In addition, the growth in the test on NCI-H522 lung was 57%; with A549/ATCC NSCLC, 82.4%; with 786-0 renal, 95.6%; with COLO 205 colon, 116%.
